Assay outcomes (PubChem)
HCMV antiviral: human cytomegalovirus inhibition; HFF cells, HCMV-luciferase reporter, 72 h; active compounds read low; activity change, negative = inhibition, % at 57.5 µM; hit rate 4.5% among 410,000; AID 1259415; in the data active means activity change below about -60%; inconclusive means no clear call, values can overlap the other calls; inactive means above about -39%; further: on the % scale 0 is the no-effect control and ±100 the full control effect
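Inhibition of viral replication was scored as loss of reporter luminescence in HFFs infected with HCMV-luciferase (MOI 1 PFU/cell) for 72 h; compounds tested at 2 doses, normalized to buffer and Salinomycin controls.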
HCV inhibitor: HCV inhibition; AID 651820; Potency, µM (highest dose often 41.8 µM), without a hit: at the top dose activity change, negative = inhibition, usual class: inhibitors; Huh7.5.1 HCVcc-Cre infection, luciferase reporter, 44 h; hit rate 3.4% among 340,000; further: potency means the concentration at half of the fitted maximal effect; on the % scale 0 is the no-effect control and ±100 the full control effect
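Antiviral activity was scored by luciferase reporter output from cells infected with HCVcc-Cre (~0.5 moi) in presence of compound, 44 h infection period, cells seeded 1,000/well 4 h prior.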
Pf growth 48h: P. falciparum growth inhibition at 48 hours (one generation). P. falciparum luciferase growth in erythrocytes, 48 h. Potency, µM (top dose mostly 28.7 µM), for the others: at the highest dose activity change, negative = inhibition, most hits filed as inhibitors. hit rate 5.9% among 310,000. AID 504832; further: potency means the concentration at half of the fitted maximal effect; on the % scale 0 is the no-effect control and ±100 the full control effect
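Erythrocytes infected with P. falciparum carrying an integrated firefly luciferase reporter (2% hematocrit, 0.1% parasitemia final) were exposed to compounds in RPMI 1640 with 0.5% Albumax at 37 C, 5% CO2. Growth inhibition was scored as reduced luminescence.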
Cycloheximide cs: affects cycloheximide protein synthesis inhibition readout, counter-screen; hit rate 12% among 300,000; cell reporter, cycloheximide protein synthesis inhibition counterscreen; max response, %; in the data active means max response mostly above about 13%, no sharp cut-off; inactive means mostly below about 14%; further: read at 38.3 µM for the half of the compounds with a filed dose; 0% is about no effect
Pf growth 96h: P. falciparum growth inhibition at 96 hours. hit rate 6.9% among 320,000. P. falciparum luciferase reporter growth, 96 h. Potency, µM (doses to about 28.7 µM), for the others: at the top dose activity change, negative = inhibition, hits mostly inhibitors; further: potency means the concentration at half of the fitted maximal effect; on the % scale 0 is the no-effect control and ±100 the full control effect
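Plates of compound plus infected erythrocytes (2% hematocrit, 0.05% parasitemia final) incubate 96 hours, 37 C, 5% CO2. Detection reagent added; reduced luminescence from the parasites' luciferase reporter flags inhibition.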
Shiga toxin inh: Shiga toxin inhibition; Vero cells, Shiga toxin protein synthesis inhibition reporter; inhibition, % at 38.7 µM; hit rate 9.2% among 290,000; in the data active means inhibition mostly above about 28%, no sharp cut-off; inactive means mostly below about 43%; further: 0% is about no effect
* marks the source's active call; other numbers are inactive results; ? = inconclusive; . = no result shown; + = active, no number; [ ] = dose if it differs, or a comment. An excerpt weighted towards active compounds, which were near 21% of everything screened. Unless noted, the call rests on the fitted dose curve; in most records, active means well fitted inhibition curve with a large enough effect; inconclusive means small, poorly fitted or top-dose-only effect, or another doubt; inactive means no such curve, though single readings can be large or run the other way.

SMILES | HCMV antiviral | HCV inhibitor | Pf growth 48h | Cycloheximide cs | Pf growth 96h | Shiga toxin inh
COc1ccc(NC(=S)Nc2ccccc2)cn1 | -15.0 | -1.9% | -10.3% | -1.9 | 15.3% | 3.9
O=C(Nc1ccc(F)cc1)c1c(Cl)nc2ccccn12 | 22.6 | 0.1% | 169.4% | 31.2* | 37.1% | 73.3*
CC(C)c1cccc(C(C)C)c1NC(=O)c1ccccc1 | 1.1 | 4.2% | -11.4%[5.75 µM] | -4.7 | -21.7% | 1.2
O=C1NC(=Nc2ccc3ccccc3c2)S/C1=C/c1ccco1 | -14.5 | -21.3% | 0.0% | 18.0 | -14.3%[5.75 µM] | 26.0
CC1(C)N=C(N)N=C(N)N1c1cc(Cl)ccc1Cl | -5.1 | . | . | . | . | .
CCOc1ncccc1C(=O)OCC(=O)Nc1ccc(C)c(S(=O)(=O)N2CCOCC2)c1 | -4.4 | 2.82µM* | -0.6% | -1.7 | -11.4% | -16.3
CC1CCC2(CC1)NC(=O)N(CC(=O)Nc1cc(S(=O)(=O)N3CCCC3)ccc1Cl)C2=O (centres undefined) | 37.0 | 10.6% | . | . | . | .
Cc1csc(SCC(=O)NC(C)c2ccc(F)cc2)n1 (centres undefined) | -15.7 | 13.2% | 13.6% | -3.6 | 27.5% | -2.2
O=C(Nc1ccccn1)c1nc(-c2ccccc2)n(-c2ccccc2)n1 | ? | 1.4% | 1.0% | 11.9 | ? | 12.8
COc1ccc(C)c2sc(NC(=O)c3ccc(S(=O)(=O)N(C)C)cc3)nc12 | 3.3 | . | . | . | . | .
c1ccc2c(c1)nc(-c1ccncc1)n2CCNc1nc(CN2CCCCC2)cs1 | -8.9 | 8.8% | ? | -4.2 | 57.3% | 11.8
O=C(c1ccco1)N1CCN(C(c2ccccc2)c2nnnn2Cc2cccs2)CC1 (centres undefined) | -8.1 | -14.0% | -53.3% | 21.4 | -10.9%[5.75 µM] | 29.7
O=C(CSc1nccn1-c1ncc(C(F)(F)F)cc1Cl)c1ccc(Cl)cc1 | -4.5 | 1.0% | 120.4% | 47.3* | 116.1% | +
COc1cccc(NC(=O)CC(C)=O)c1 | 5.0 | 2.4% | 6.8% | 7.2 | -5.0% | -3.1
Cc1cccc(C)c1-n1c(C)cc(/C=C2\NC(=O)NC2=O)c1C | -30.0 | -4.6% | 11.7µM* | 7.9 | 11.7µM* | -3.2
CC(C)(C)n1nc2c(c1NC(=O)c1cc([N+](=O)[O-])ccc1Cl)CS(=O)(=O)C2 | + | 0.9% | ? | 12.1 | -11.5% | -2.4
C=CCCC(=O)N1CCC(n2nccc2NC(=O)c2ccccc2C)CC1 | -5.3 | -4.2% | 6.2% | 0.5 | ? | -33.5
CCc1ccc(NC(=S)N2CCN(S(=O)(=O)c3ccccc3)CC2)cc1 | ? | -25.0% | 13.2% | 1.1 | 59.0% | 16.1
CCCS(=O)(=O)c1c(S(=O)(=O)CCC)c2c(N)cccn2c1C(=O)c1ccc(F)cc1 | -6.5 | ? | 10.4µM* | -2.5 | 47.5% | -4.9
O=C(NCc1ccccc1)c1ccc(Br)cc1Br | -31.6 | 3.4% | 6.1% | 22.6* | 45.2% | +
CCN1CCN(c2cc(=O)n3ccccc3n2)CC1 | -35.0 | 4.1% | 43.0% | -2.5 | 27.6% | -5.5
O=C(CSc1nc2ccc(Nc3nc(N4CCOCC4)nc(N4CCOCC4)n3)cc2s1)Nc1ccccc1Cl | . | ? | 11.7µM* | 10.3 | 2.62µM* | 12.6
O=C(/C=C/c1ccccc1)N1CCN(c2ccc([N+](=O)[O-])c(N3CCOCC3)c2)CC1 | -21.8 | ? | ? | -2.4 | 10.4µM* | -10.6
CCN(Cc1nc2ccccc2c(=O)[nH]1)Cc1nc2ccsc2c(=O)[nH]1 | 21.3 | 19.0% | ? | -2.2 | 1.47µM* | -14.1
Fc1ccccc1CSc1nc2ncc(Br)cc2[nH]1 | 31.9 | -1.5% | . | 22.3* | 13.1µM* | 27.2
SMILES | HCMV antiviral | HCV inhibitor | Pf growth 48h | Cycloheximide cs | Pf growth 96h | Shiga toxin inh
CNS(=O)(=O)c1cc(-c2nnc(Nc3ccc(CC(N)=O)cc3)c3ccccc23)ccc1C | -19.2 | 11.2% | 7.38µM* | -1.9 | 29.8% | -4.2
Cc1ccc(-c2nnn(CC(=O)N3CCC(C)CC3)n2)o1 | 31.7 | -5.2% | . | 12.6 | 37.1% | 22.4
COc1cccc(/C=N/NC(=O)c2cccc3ccccc23)c1 | -3.8 | -24.9% | -17.0% | 13.4 | ? | 8.5
O=C(Cn1nc(-c2ccccc2)c2ccccc2c1=O)Nc1ccccn1 | -61.4* | 6.1% | 10.5% | 45.9* | . | 80.4
CCOc1ccc(CCNC(=O)c2ccc(-c3nc(COc4ccc(C)cc4)c(C)o3)cc2)cc1 | -6.7 | . | . | . | . | .
O=C(CN1C(=O)CCc2cc(S(=O)(=O)N3CCOCC3)ccc21)NCc1ccccc1Cl | 31.6 | . | . | . | . | .
COC(=O)C(Nc1ccccc1Cl)(c1cc(C)c(O)c(C)c1)C(F)(F)F (centres undefined) | -77.6* | 14.1µM* | 9.28µM* | -1.5 | . | 4.2
Cc1ccc(NC(=O)CSc2nnc3ccc(-c4ccncc4)nn23)cc1 | ? | 14.7% | 21.7% | . | 80.2% | .
CCc1ccc(CNC(=O)CSc2cc(=O)n(C)c3ccc(Cl)cc23)cc1 | -0.1 | . | . | . | . | .
N/C(=N\c1nc2ccccc2o1)NC(=O)c1ccccc1F | 59.3 | -10.3% | 79.5% | 47.4* | 333.5% | 100.0*
Cc1nc(SCC(=O)NC(=O)NCCC(C)C)c2c(-c3cccs3)csc2n1 | 0.7 | ? | 11.7µM* | 0.6 | ? | 12.5
C#CCOc1ccc2c3c(c(=O)oc2c1)CCCC3 | 16.6 | -26.3% | 36.1% | 13.7* | 308.2% | .
Brc1ccc(-c2nnc(-c3cccnc3)o2)cc1 | 41.7 | -4.1% | . | . | . | .
O=C(CC(c1ccco1)S(=O)(=O)c1ccccc1)c1ccccc1 (centres undefined) | 4.9 | 21.2% | 39.4% | 41.6* | 13.0% | 110.0*
CCOc1cc(C(=O)NCc2ccc3c(c2)OCO3)cc(OCC)c1OCC | 28.3 | -25.5% | 28.2% | -1.7 | -22.1% | .
CCOc1ccc(N(CC(=O)NC2CCCCC2)C(=O)CCC(=O)Nc2nc(C)cs2)cc1 | -8.6 | 9.5% | ? | -3.0 | 6.0% | -18.7
O=C(Cn1nnc(-c2cccs2)n1)OC1CCCCC1 | 24.6 | 3.5% | 0.0% | 18.1* | ? | 16.7
COc1ccccc1C(=O)Nc1ncc2c(n1)CC(c1ccco1)CC2=O (centres undefined) | -84.3* | ? | ? | 1.1 | 13.2% | -4.7
COc1ccc(CNc2oc(COc3cccc(C)c3)nc2C#N)cc1 | 15.0 | . | . | . | . | .
Cc1csc(NC(=O)C2CCCCN2S(=O)(=O)c2ccccc2)n1 (centres undefined) | -37.1 | 0.3% | ? | 13.4* | -0.9% | 25.5
Cc1cccc(NC(=O)CNC(=O)CSc2ncccn2)c1C | -9.5 | 11.3% | . | . | . | .
CC1Cc2cc(S(=O)(=O)N3CCCCC3)ccc2N1C(=O)C1CCC1 (centres undefined) | 26.3 | -15.6% | ? | 5.1 | ? | 4.3
CC(C(=O)OCC(=O)Nc1ccccc1OC(F)F)N1C(=O)C2CC=CCC2C1=O (centres undefined) | 21.6 | . | . | . | . | .
N#C/C(=C/c1ccc(-c2ccc(S(N)(=O)=O)cc2)o1)c1nc2ccccc2s1 | ? | 4.47µM* | -17.1% | -1.6 | 36.3% | -2.8
